Test systems include SR leukemia; RPMI-8226 leukemia; OVCAR-8 ovarian; OVCAR-5 ovarian; OVCAR-4 ovarian; SK-OV-3 ovarian; IGROV1 ovarian; OVCAR-3 ovarian; HS 578T breast; NCI/ADR-RES ovarian; T-47D breast; BT-549 breast; MDA-MB-435 melanoma; SW-620 colon; MCF7 breast; HCT-116 colon; HCC-2998 colon; KM12 colon.
Common to all, as to experiment: NCI-60 one-dose screen, 48 h (100 = growth as untreated, 0 = no growth, -100 = all killed)
What all share (conditions): 10 µM unless noted

The structures appear in SMILES notation. This is part of a sample that, as a whole, favours compounds with a hit. Of some 83,000 tested, about 20% had one in any assay.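 Step 1: grow cells in 96-well plates. Step 2: add test compound at a single concentration. Step 3: incubate 48 h. Step 4: record percent growth.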 Values without a mark were called inactive. Calls of active or inactive are those of the source. Rule for the calls: active = growth percent below 10; inactive = the rest.

`C#C[C@]1(O)CC[C@H]2[C@@H]3CC=C4c5sc(Nc6ncccc6C)nc5CC[C@]4(C)[C@H]3CC[C@@]21C`: the growth in the experiment with SR leukemia is -3.26% (active); with RPMI-8226 leukemia it was -36.2% (active); in the experiment with OVCAR-8 ovarian, 31.1%; with OVCAR-5 ovarian, 26%; with OVCAR-4 ovarian it was 34.9%; in the experiment on SK-OV-3 ovarian it was -37.2% (active). The growth is 40% with IGROV1 ovarian; 32.1% in the experiment on OVCAR-3 ovarian; -16.1% (active) with HS 578T breast; 28.1% in the experiment with NCI/ADR-RES ovarian; 29.2% in the experiment with T-47D breast; -1.46% (active) in the experiment on BT-549 breast. Besides, the growth in the experiment with MDA-MB-435 melanoma was -39.3% (active); in the experiment on SW-620 colon, -40.9% (active); with MCF7 breast, -48.8% (active); in the experiment with HCT-116 colon, 7.15% (active); with HCC-2998 colon it was 28.8%; with KM12 colon, 3.23% (active).

With `N/C(=N\C(N)=N\c1nc2ccccc2s1)c1ccc(Cl)cc1`, the growth in the experiment on SR leukemia is -8.26% (active); with RPMI-8226 leukemia it was 57%; in the experiment on OVCAR-8 ovarian, 79.5%; with OVCAR-5 ovarian, 94.5%; with OVCAR-4 ovarian, 101%; with SK-OV-3 ovarian, 110%. Further, the growth in the experiment with IGROV1 ovarian is 92%; with OVCAR-3 ovarian it was 98.4%; with HS 578T breast, 105%; with NCI/ADR-RES ovarian, 80.3%; in the experiment with T-47D breast, 68.3%; with BT-549 breast, 94.4%. The growth in the experiment on MDA-MB-435 melanoma is 96.3%; in the experiment with SW-620 colon, 103%; in the experiment with MCF7 breast it was 69.3%; in the experiment on HCT-116 colon, 74.7%; in the experiment with HCC-2998 colon, 102%; with KM12 colon, 68.4%.

As to `Cc1ccc(S(=O)(=O)NCCCNc2nccc(-c3[nH]c(-c4ccccc4)nc3-c3ccc(F)c(O)c3)n2)cc1`, the growth with SR leukemia was 33.8%; with RPMI-8226 leukemia it was 53.7%; in the experiment on OVCAR-8 ovarian, 86.7%; in the experiment with OVCAR-5 ovarian, 143%; in the experiment with OVCAR-4 ovarian it was 107%; in the experiment on SK-OV-3 ovarian, 117%. For the same compound, the growth in the experiment with IGROV1 ovarian was 99%; with OVCAR-3 ovarian it was 132%; in the experiment with HS 578T breast, 99.6%; with NCI/ADR-RES ovarian, 104%; in the experiment on T-47D breast it was 71.1%; in the experiment on BT-549 breast, 93.1%. Besides, the growth in the experiment with MDA-MB-435 melanoma was 17.6%; with SW-620 colon, 115%; in the experiment on MCF7 breast, 73.5%; in the experiment on HCT-116 colon, 69.6%; with HCC-2998 colon it was 127%; in the experiment on KM12 colon it was 83.9%.

On to `Cc1ccc(C(=O)CSc2nc3ccccc3c(=O)n2C)cc1`, for which the growth was 81.5% in the experiment on SR leukemia; 63.8% with RPMI-8226 leukemia; 94.4% in the experiment with OVCAR-8 ovarian; 105% in the experiment with OVCAR-5 ovarian; 52.4% in the experiment on OVCAR-4 ovarian; 87.4% in the experiment on SK-OV-3 ovarian. Besides, the growth was 71.1% with IGROV1 ovarian; 94.2% in the experiment with OVCAR-3 ovarian; 94.6% in the experiment on HS 578T breast; 90% in the experiment on NCI/ADR-RES ovarian; 76.2% with T-47D breast; 96.1% with BT-549 breast. Further, the growth was 100% in the experiment with MDA-MB-435 melanoma; 99.2% in the experiment with SW-620 colon; 78.3% with MCF7 breast; 89.2% with HCT-116 colon; 113% in the experiment with HCC-2998 colon; 86.7% with KM12 colon.

As for `CC(C)NC(=O)c1cc(-c2ccc(NC(=O)Nc3ccc(F)c(C(F)(F)F)c3)cc2)nc2cccnc12`, the growth in the experiment on SR leukemia is 81.6%; in the experiment with RPMI-8226 leukemia, 89.8%; in the experiment with OVCAR-8 ovarian, 79.5%; with OVCAR-5 ovarian it was 113%; with OVCAR-4 ovarian, 92.3%; in the experiment on SK-OV-3 ovarian, 105%. Also, the growth in the experiment with IGROV1 ovarian is 110%; in the experiment with OVCAR-3 ovarian, 109%; with HS 578T breast it was 87.6%; with NCI/ADR-RES ovarian it was 98.2%; with T-47D breast it was 80.3%; in the experiment on BT-549 breast, 100%. In addition, the growth in the experiment with MDA-MB-435 melanoma is 91.3%; in the experiment with SW-620 colon, 106%; in the experiment on MCF7 breast it was 91.8%; in the experiment with HCT-116 colon it was 81.9%; with HCC-2998 colon it was 115%; in the experiment with KM12 colon, 89.6%.

As to `COc1ccc(C2CC(c3cccc(OCCCCOc4cccc(C5=NOC(c6ccc(OC)cc6)C5)c4)c3)=NO2)cc1` (configuration not stated), the growth in the experiment with SR leukemia was 29.9%; with RPMI-8226 leukemia it was -21.9% (active); in the experiment on OVCAR-8 ovarian, 93.5%; in the experiment with OVCAR-5 ovarian it was 111%; in the experiment on OVCAR-4 ovarian it was 90.3%; in the experiment on SK-OV-3 ovarian it was 106%. The growth in the experiment on IGROV1 ovarian was 89.6%; in the experiment on OVCAR-3 ovarian, 96.2%; in the experiment with HS 578T breast, 109%; in the experiment with NCI/ADR-RES ovarian, 107%; in the experiment with T-47D breast, 73.7%; in the experiment with BT-549 breast it was 113%. The growth in the experiment on MDA-MB-435 melanoma was 105%; in the experiment on SW-620 colon, 32.9%; in the experiment with MCF7 breast, 15%; with HCT-116 colon it was -21.9% (active); in the experiment on HCC-2998 colon it was 101%; in the experiment on KM12 colon, 76.2%.

Take `CN1c2ccccc2Sc2cc(/C=N/Nc3ccnc4cc(Cl)ccc34)ccc21`: the growth was -1.36% (active) in the experiment with SR leukemia; 46.3% in the experiment with RPMI-8226 leukemia; 60.5% in the experiment with OVCAR-8 ovarian; 106% in the experiment on OVCAR-5 ovarian; 94% in the experiment with OVCAR-4 ovarian; 102% in the experiment on SK-OV-3 ovarian. Besides, the growth was 104% with IGROV1 ovarian; 90.8% in the experiment on OVCAR-3 ovarian; 105% with HS 578T breast; 12.6% in the experiment on NCI/ADR-RES ovarian; 87.4% with T-47D breast; 99% in the experiment with BT-549 breast. For the same compound, the growth in the experiment on MDA-MB-435 melanoma was 62.9%; with SW-620 colon it was 84.8%; in the experiment on MCF7 breast it was 49.4%; in the experiment on HCT-116 colon, 57.3%; in the experiment on HCC-2998 colon, 110%; in the experiment on KM12 colon it was 86.8%.

Take `CCCCCC[n+]1ccc(SCC(=O)n2ccc3ccccc32)c2ccccc21`: the growth was 56.6% in the experiment with SR leukemia; 49.6% with RPMI-8226 leukemia; 92.1% in the experiment on OVCAR-8 ovarian; 98.4% in the experiment on OVCAR-5 ovarian; 58.6% with OVCAR-4 ovarian; 89.9% in the experiment with SK-OV-3 ovarian. For the same compound, the growth in the experiment on IGROV1 ovarian was 74.1%; in the experiment with OVCAR-3 ovarian, 84.7%; in the experiment with HS 578T breast, 97.6%; in the experiment with NCI/ADR-RES ovarian, 103%; in the experiment with T-47D breast, 59.1%; in the experiment on BT-549 breast, 73.2%. Further, the growth in the experiment with MDA-MB-435 melanoma is 101%; with SW-620 colon, 92.1%; in the experiment with MCF7 breast it was 75.6%; with HCT-116 colon, 73.2%; with HCC-2998 colon, 92.8%; with KM12 colon, 84.3%.

As to `COc1ccc(CC(C)=C(c2ccc(OCCN3CCCC3)cc2)c2ccc(OCCN3CCCC3)cc2)cc1`, the growth is -34% (active) in the experiment on SR leukemia; -21.7% (active) in the experiment with RPMI-8226 leukemia; -81.6% (active) in the experiment on OVCAR-8 ovarian; -91.1% (active) in the experiment with OVCAR-5 ovarian; -86.9% (active) in the experiment with OVCAR-4 ovarian; -88% (active) in the experiment with SK-OV-3 ovarian. For the same compound, the growth in the experiment with IGROV1 ovarian is -76.5% (active); in the experiment with OVCAR-3 ovarian, -81% (active); in the experiment on HS 578T breast it was -47.3% (active); in the experiment with NCI/ADR-RES ovarian it was -80.5% (active); with T-47D breast, -49.9% (active); in the experiment on BT-549 breast, -69.5% (active). Besides, the growth with MDA-MB-435 melanoma was -76.4% (active); with SW-620 colon, -53% (active); in the experiment on MCF7 breast, -80% (active); with HCT-116 colon it was -17.6% (active); in the experiment on HCC-2998 colon, -80.3% (active); in the experiment with KM12 colon it was -95.3% (active).

Source of the values: PubChem BioAssay (NCI).
